Results filed as inconclusive are left out. Calls of active or inactive are those of the source. Unless noted, the rule behind the calls is not given here.
Experiments:
[1] = stimulators of insulin release from INS-1E, primary screen, cell-based, 5 mM glucose, NPC library (AID 1117329;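 active = compound raises insulin release from rat beta cells at 5 mM glucose, no numeric limit stated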); details: rat INS-1E insulin secretion, at 10 µM, stronger effect = higher value
[2] = growth inhibition of GSK3B-pretreated HCT116 cells – cell-based, CellTiter-Glo, 0.2 to 20 µM (AID 1117336;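 active = compounds lowering colon cancer cell viability after pretreatment blocking the GSK3B kinase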); details: HCT116 viability after GSK3B inhibitor, at 20 µM, stronger effect = higher value
[3] = inhibition of endothelial tube formation, primary screen, imaging, VEGF stimulated, CD31 staining, tube area, NPC library (AID 1117340;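 active = compound that reduces growth-factor-driven endothelial tube area in a mixed cell culture, no cutoff stated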); details: VEGF-stimulated ADSC/ECFC co-culture, at 10 µM, stronger effect = higher value
[4] = glucagon-like peptide 1 release enhancers, primary assay, NCI-H716 cell line, NPC library (AID 1117341;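 active = compound raises GLP1 secretion from the human gut endocrine cells, with no numeric limit stated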); details: NCI-H716 cells, at 10 µM, stronger effect = higher value
[5] = HCT116 colon cancer cell growth inhibition, primary screen, CellTiter-Glo luminescence, NPC library (AID 1117342;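 active = compounds that lower survival of HCT116 colon cancer cells in the luminescence readout, no numeric limit stated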); details: at 20 µM (top of the series)
[6] = CellTiter-Glo luminescent readout of SW480 viability loss, NPC library primary (AID 1117343;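 active = compounds that lower viability of the colon cancer cells in the luminescence readout, with no numeric limit stated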); details: CellTiter-Glo luminescence; at 20 µM (top of the series)
[7] = decreased DLD-1 cellular survival, CellTiter-Glo luminescent readout, NPC compound collection, primary HTS (AID 1117346;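 active = compounds that lower survival of DLD-1 colon cancer cells in the luminescence readout, no cutoff given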); details: DLD-1 viability, CellTiter-Glo luminescence; at 20 µM (top of the series)
[8] = modulation of C. elegans fzo-1 (AID 1259413);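 note: fzo-1 mutant C. elegans worms in liquid wells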; details: C. elegans fzo-1 modulator screen, mean read-out; stronger effect = higher value
[9] = differential killing of epithelial or mesenchymal cells, primary screen, imaging, PC-3E GFP, TEM4-18 mCherry, co-culture (AID 1345086;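 active = compounds killing one labelled cell type while sparing the other, by normalised counts and ratio limits, not self-fluorescent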;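 for all read-outs here: cells exposed to compound for 72 h before imaging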;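 for red/green cell ratio (normalised): normalised mesenchymal count divided by normalised epithelial count so high means epithelial killing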); details: imaging cell counts, at 1 µM; for red/green cell ratio (normalised): actives lie on both sides, counts scaled to control wells, 1 = unselective
[10] = test system: Aerobactin synthetase IucA (Klebsiella pneumoniae); assay: IucA aerobactin synthetase inhibitors, biochemical, Tocris library, absorbance (AID 1345561); details: purified IucA enzyme assay, absorbance (OD) read-out; stronger effect = lower value;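 tested at 8 µM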;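 note: 100% = enzyme without compound and 0% = no enzyme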
[11] = growth inhibition of DIPG glioma cells, dose response, cell-based, SU-DIPG-XVII, MIPE5.0, CellTiter-Glo, qHTS (AID 1347060; cut-off not given, nearly all actives have AC50 up to about 26 µM); details: SU-DIPG-XVII viability, CellTiter-Glo ATP luminescence
[12] = growth inhibition of DIPG glioma cells, dose response, cell-based, SU-DIPG-XIII, MIPE4.0, CellTiter-Glo, qHTS (AID 1347061; cut-off not given, nearly all actives have AC50 up to about 37 µM;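 note: cells exposed to compound for 48 hours before readout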); details: SU-DIPG-XIII viability, CellTiter-Glo ATP luminescence
[13] = growth inhibition of DIPG glioma cells, dose response, cell-based, JHH-DIPG-1, MIPE4.0, CellTiter-Glo, qHTS (AID 1347062; cut-off not given, nearly all actives have AC50 up to about 27 µM); details: JHH-DIPG-1 viability, CellTiter-Glo ATP luminescence
[14] = growth inhibition of DIPG glioma cells, dose response, cell-based, SU-DIPG-IV, MIPE4.0, CellTiter-Glo, qHTS (AID 1347063; cut-off not given, nearly all actives have AC50 up to about 30 µM;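 note: compound exposure lasted 48 hours before the viability readout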); details: SU-DIPG-IV viability, CellTiter-Glo ATP luminescence
[15] = growth inhibition of DIPG glioma cells, dose response, cell-based, SU-DIPG-XIII, MIPE5.0, CellTiter-Glo, qHTS (AID 1347064; cut-off not given, nearly all actives have AC50 up to about 23 µM); details: SU-DIPG-XIII viability, CellTiter-Glo ATP luminescence
[16] = measured here: epithelial PC-3E GFP cell survival
[17] = measured here: mesenchymal TEM4-18 mCherry cell survival

CCN1CCCC1CNC(=O)c1cc(S(=O)(=O)CC)c(N)cc1OC (configuration not stated)
0.9: normalised cell number [9, 17]
inactive: insulin secretion stimulation [1] 0% | viability decrease [2] -1.8% | tube area decrease [3] -11.8% | GLP1 secretion stimulation [4] -4.7% | inhibition of viability [5] -1.4% | viability decrease (inhibition) [6] 1.7% | viability decrease (inhibition) [7] -1.4% | mean signal [8] 235 | red/green cell ratio (normalised) [9] 1.01 | remaining activity [10] 104% | outcome [11] | outcome [12] | outcome [13] | outcome [14] | outcome [15]
0.89: normalised cell number [9, 16]

CC(C)NCC(O)COc1ccc(CCOCC2CC2)cc1 (configuration not stated)
1.02: normalised cell number [9, 17]
1.26: normalised cell number [9, 16]
inactive: insulin secretion stimulation [1] -1.4% | viability decrease [2] -6.1% | tube area decrease [3] 26% | GLP1 secretion stimulation [4] 1.9% | inhibition of viability [5] 14.2% | viability decrease (inhibition) [6] 10.9% | viability decrease (inhibition) [7] 2.1% | mean signal [8] 281 | red/green cell ratio (normalised) [9] 0.81 | remaining activity [10] 100% | outcome [11] | outcome [12] | outcome [13] | outcome [14] | outcome [15]

CCc1nn(CCCN2CCN(c3cccc(Cl)c3)CC2)c(=O)n1CCOc1ccccc1
0.96: normalised cell number [9, 16]
active: viability decrease [2] 67.2% | inhibition of viability [5] 85.7% | viability decrease (inhibition) [6] 91.5% | viability decrease (inhibition) [7] 81.3%
1.06: normalised cell number [9, 17]
inactive: insulin secretion stimulation [1] -1.1% | tube area decrease [3] 30.7% | GLP1 secretion stimulation [4] -2.9% | mean signal [8] 239 | red/green cell ratio (normalised) [9] 1.11 | remaining activity [10] 104%

CCC1=C(C)CN(C(=O)NCCc2ccc(S(=O)(=O)NC(=O)NC3CCC(C)CC3)cc2)C1=O (configuration not stated)
1.22: normalised cell number [9, 16]
active: insulin secretion stimulation [1] 29.4%
1.05: normalised cell number [9, 17]
inactive: viability decrease [2] 34.1% | tube area decrease [3] -7.2% | GLP1 secretion stimulation [4] 2.3% | inhibition of viability [5] 2.4% | viability decrease (inhibition) [6] 17.1% | viability decrease (inhibition) [7] 7.8% | mean signal [8] 255 | red/green cell ratio (normalised) [9] 0.86 | remaining activity [10] 90.7% | outcome [11] | outcome [12] | outcome [13] | outcome [14] | outcome [15]

CC(=O)NS(=O)(=O)c1ccc(N)cc1
0.84: normalised cell number [9, 16]
1.31: normalised cell number [9, 17]
inactive: insulin secretion stimulation [1] -1.9% | viability decrease [2] -5.2% | tube area decrease [3] 14.5% | GLP1 secretion stimulation [4] -1.7% | inhibition of viability [5] 1.2% | viability decrease (inhibition) [6] -3.2% | viability decrease (inhibition) [7] -1.3% | mean signal [8] 275 | red/green cell ratio (normalised) [9] 1.56

COc1ccc2nc(S(=O)Cc3ncc(C)c(OC)c3C)[nH]c2c1 (configuration not stated)
0.98: normalised cell number [9, 16]
0.96: normalised cell number [9, 17]
inactive: insulin secretion stimulation [1] 0.4% | viability decrease [2] 13.3% | tube area decrease [3] 29.3% | GLP1 secretion stimulation [4] 1.7% | inhibition of viability [5] -0.23% | viability decrease (inhibition) [6] -451% | viability decrease (inhibition) [7] -12.7% | mean signal [8] 241 | red/green cell ratio (normalised) [9] 0.98 | remaining activity [10] 103% | outcome [11] | outcome [13] | outcome [14] | outcome [15]

CC1CCN(CCCC(=O)c2ccc(F)cc2)CC1
0.97: normalised cell number [9, 16]
inactive: insulin secretion stimulation [1] 8.9% | viability decrease [2] 5.7% | tube area decrease [3] 10.4% | GLP1 secretion stimulation [4] -0.3% | inhibition of viability [5] 45.7% | viability decrease (inhibition) [6] 23.2% | viability decrease (inhibition) [7] 37.1% | mean signal [8] 246 | red/green cell ratio (normalised) [9] 0.9 | remaining activity [10] 103%
0.88: normalised cell number [9, 17]
